This note sets out measurements from PubChem BioAssay AID1490 (National Center for Advancing Translational Sciences (NCATS), 2009).

SMILES strings stand for the structures. Hit rate of the full screen: of about 310,000 compounds, about 11,000 (3.5%) were called active. Another 4% or so got no clear call; they are omitted. The list comes from a sample in which actives are over-represented; it also holds similar structures and randomly drawn compounds. Values without a mark were called inactive. The call rests on the fitted dose curve; in most records, active means well fitted inhibition curve with a large enough effect; inconclusive means small, poorly fitted or top-dose-only effect, or another doubt; inactive means no such curve, though single readings can be large or run the other way.
Potency means the concentration at half of the fitted maximal effect.

The target of the assay is 4'-phosphopantetheinyl transferase ffp (Bacillus subtilis) (UniProt Q9F4F7). Put plainly: qHTS Assay for Inhibitors of Bacillus subtilis Sfp phosphopantetheinyl transferase (PPTase).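 Further: the enzyme is Sfp with the accession as filed and its product quenches rhodamine fluorescence.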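 On largest response in the series, negative = inhibition: 0% = enzyme reaction without inhibitor and -100% = no enzyme wells.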 The settings on record: Biochemical Sfp PPTase activity. Put shortly:
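Sfp 15 nM + cpd, 15 min RT; start w/ rhodamine-CoA 5 uM, BHQ-2-YbbR 12.5 uM (final); 50 mM Hepes pH 7.6, 10 mM MgCl2, 0.01% NP-40, 0.01% BSA; read 525/598 nm at 0 and 30 min.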
A general note: Quantitative high-throughput screening tests each substance at several concentrations.
With `COC(=O)[C@@]1(Cc2ccc(OC)cc2)[C@H]2c3cc(C(=O)N4CCCC4)n(Cc4ccc(OC(F)(F)F)cc4)c3C[C@H]2CN1C(=O)c1ccccc1`, the largest response in the series, negative = inhibition was 6.34%.
With `CC(C)c1ccc(NC(=O)[C@@H](NC(=O)N2CC(=O)Nc3ccccc32)C(C)C)cc1`, the largest response in the series, negative = inhibition was 4.22%.
The same measure, in the same setting: then `Cc1cc(C)cc(N(CC(=O)NCCSCc2ccco2)S(C)(=O)=O)c1`, with 9.95%; and `CC(C)Cn1c(=O)c2ccccc2n2c(CCC(=O)NCc3ccccn3)nnc12`, with 15.4%.
On to `CCOC(=O)c1cc2n(c1N)-c1ccccc1C2=O`, for which the Potency is 8.91 µM (active).
Consider `Cc1cc(=O)[nH]c(S)c1C#N`, for which the Potency was 2.24 µM (active).
In the case of `CCN(C(=O)CSc1ncn[nH]1)c1cccc2ccccc12`, the Potency was 39.8 µM (active).
As to `COC(=O)CC1=NN(c2nc(C)cc(C)n2)C(=O)C1`, the Potency is 50.1 µM (active).
`Cc1ccc(C(=O)O)cc1NC(=O)c1ccc(Cn2nc(C)c(Cl)c2C)o1`: the Potency is 56.2 µM (active).
Turning to `Cc1ccccc1-c1nc(CS(=O)(=O)CC(=O)NC(C)c2ccccc2)c(C)o1` (stereo not drawn), the largest response in the series, negative = inhibition was 1.96%.
With `O=C(NCCc1cccc(F)c1)C1CCCN(c2nc3ccccc3s2)C1` (stereo not drawn), the largest response in the series, negative = inhibition is -6.45%.
On to `NC(=O)CC[C@@H]1NC(=O)[C@H](CO)NC(=O)c2cc([N+](=O)[O-])cc(I)c2NCC[C@@H](C(N)=O)NC1=O`, for which the largest response in the series, negative = inhibition is -7.09%.
On the same count and under the same terms, to `O=c1cc(O)nc(SCc2ccccc2Cl)[nH]1` belongs -17.3%.
On the same count and under the same terms, then `CC1CC(=O)N(CC(=O)Nc2cccc(Cl)c2)c2ccccc2S1(=O)=O` (stereo not drawn), with 12.1%; and `CC(=O)c1cccc(NC(=O)COc2ccc(S(=O)(=O)N3CCOCC3)cc2)c1`, with 14.4%.
Take `C/C(=N/NC(=O)CSc1ccccn1)c1ccc([N+](=O)[O-])cc1`: the largest response in the series, negative = inhibition is 0.345%.
Same read-out and setting: then `CN(C)CCCNC(=S)N1CCN(c2nc(-c3ccccc3)cs2)CC1`, with -3.69%.
On the same count and under the same terms, then `COc1ccccc1NC(=O)[C@H](COCc1ccccc1)NC(=O)OC(C)(C)C`, with 14.9%.
In the case of `COc1ccccc1-n1c(-c2cc(-c3ccco3)[nH]n2)n[nH]c1=S`, the Potency was 50.1 µM (active).
For the molecule `CCC(CC)c1nnc(NC(=O)c2nn(C)c(=O)c3ccccc23)s1`, the largest response in the series, negative = inhibition is 10.8%.
Consider `O=C(Nc1ccccc1Cl)O/N=C(/c1ccccc1)c1ccccn1`, for which the Potency is 79.4 µM (active).
For `COC(=O)c1cc(S(=O)(=O)N2CCN(c3cc(C)ccc3C)CC2)c[nH]1`, the largest response in the series, negative = inhibition is 24.2%.
Still for that read-out and setting: then `CCn1c(SCc2ccccc2)nc2c(c1=O)SCC2`, with 11.2%; and `CCc1c(C)sc(NC(=O)c2ccc(Br)o2)c1C(=O)OC`, with -4.91%.
Same read-out and setting: then `Cc1ccc(C)c(OCCC(=O)OCC(=O)N2CCN(c3ccccc3)CC2)c1`, with -6.17%; and `Cc1cc(NCc2cccnc2)no1`, with 1.54%; and `O=C(N/C(=C\c1ccc(O)cc1)C(=O)N1CCCCC1)c1ccccc1`, with 11.6%.
For `O=C(Nc1nc2c(F)cc(F)cc2s1)C1COc2ccccc2O1` (stereo not drawn), the largest response in the series, negative = inhibition was -2.2%.
On the same count and under the same terms, to `O=C(CNC(=O)C1COc2ccccc2O1)N/N=C/c1cc(Br)c(O)c(Br)c1` (stereo not drawn) belongs 1.24%; to `Cc1noc(NS(=O)(=O)c2ccc(NC(=O)c3oc4ccc(F)cc4c3C)cc2)c1C`, 14.6%.
Regarding `S=c1[nH]c2ccccc2c2ccccc12`, the Potency is 50.1 µM (active).
Consider `COc1ccc(C(=O)CSc2nnc(COc3ccccc3)n2Cc2ccco2)cc1`, for which the largest response in the series, negative = inhibition is -23.6%.
Same read-out and setting: to `O=C(NC1CCCCC1)c1cc(C2CC2)on1` belongs 2.59%; to `CCC(=O)Nc1nc(C)c(C(=O)Nc2cccc(Cl)c2)s1`, 8.26%; to `CCOc1cccc(NC(=O)C2CCCN(S(=O)(=O)c3ccc(OC)cc3)C2)c1` (stereo not drawn), -5.07%.
Regarding `Cc1cc(OCc2ccc(C(=O)Nc3ccc(C(=O)O)cc3)o2)ccc1Cl`, the largest response in the series, negative = inhibition is 0.726%.
With `CCCc1cc(=O)oc2c(C)c(OCC(=O)Nc3ccccn3)ccc12`, the largest response in the series, negative = inhibition was -8.94%.
With `O=C(NCc1ccccn1)c1cc(Br)ccc1Cl`, the largest response in the series, negative = inhibition was -2.95%.
As to `O=C(CN1CCN(c2ccc(O)cc2)CC1)Nc1ccc(-c2ccccc2)cc1`, the Potency is 44.7 µM (active).
`COc1ccc(CCNC(=O)c2ccccc2-c2ccccc2C(=O)O)cc1OC`: the largest response in the series, negative = inhibition was 5.81%.
On the same count and under the same terms, to `COc1ccc(S(=O)(=O)N2CCN(C)CC2)c(C)c1` belongs 13.7%; to `Cc1ccccc1CN1C[C@@H]2C[C@@H](c3ccc4nsnc4c3)N3CCC[C@@]23C1=O`, 7.31%.
With `COC(=O)C1=C(C(=O)OC)[C@@H]2N(C)c3ccccc3[C@@]23C[C@@H](C(=O)OC)N(S(=O)(=O)c2ccc(Br)cc2)C3=N1`, the largest response in the series, negative = inhibition was 14%.
Same read-out and setting: then `COC(=O)c1cccc(NS(C)(=O)=O)c1`, with 9.77%; and `O=C(Nc1nnc(C2=COCCO2)o1)c1ccc([N+](=O)[O-])s1`, with 5.3%.
As to `Cc1ccc(-c2c3c(=O)n(C)c(=O)n(C)c3cn2-n2cnnc2)cc1`, the largest response in the series, negative = inhibition was 12.6%.
On to `Cc1coc2c(O)cc3c(c12)OC1(N2CCCCC2)C(=O)NCCCC31` (stereo not drawn), for which the Potency was 28.2 µM (active).
Turning to `O=C(O)CN1c2cccc3cccc(c23)S1(=O)=O`, the largest response in the series, negative = inhibition was -16.8%.
